Compound activity from PubChem BioAssay.
Tau fibril FP = qHTS for Inhibitors of Tau Fibril Formation, Fluorescence Polarization. Potency, µM (series often up to 57.7 µM), without a hit: at the highest dose activity, negative = inhibition, usual class: inhibitors. hit rate 0.39% among 280,000. K18 P301L tau heparin fibrillization, Alexa594 FP, 6 h. AID 1468, 2008. Microtubule-associated protein tau (Homo sapiens), P10636; also: potency is read from the fitted curve at half-maximal effect; nearly all actives have a fitted effect of over 55% in size
Target sequence (P10636 561-689 P618L limits assumed): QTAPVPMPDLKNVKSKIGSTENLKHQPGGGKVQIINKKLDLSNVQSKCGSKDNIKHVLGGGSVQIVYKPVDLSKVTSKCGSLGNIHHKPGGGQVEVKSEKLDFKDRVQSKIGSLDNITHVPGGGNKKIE
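Steps: dispense K18 P301L tau (15 uM plus 0.24 uM Alexa 594 tracer, final) in pH 7 sodium acetate; add compound; add heparin (20 uM final); incubate 6 hr, 37 C; add ThT (30 uM final); after 1 hr ambient, read FP.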
Tau fluor cs = Counterscreen qHTS for Inhibitors of Tau Fibril Formation, Fluorescence Polarization; hit rate 0.93% among 280,000; Potency, µM (doses to about 57.7 µM), inactives show at the top dose activity change, negative = decrease; AID 1463, 2008; tau K18 P301L Alexa594 fluorescence, heparin fibrillization; also: potency is read from the fitted curve at half-maximal effect; nearly all actives have a fitted effect of over 55% in size
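Human K18 P301L tau (15 uM unlabeled plus 0.24 uM Alexa 594-labeled, final) in 100 mM sodium acetate pH 7 was mixed with compound and 20 uM heparin and incubated 6 hr at 37 C.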
Coupling enz = qHTS Assay for Inhibitors of Fructose-1,6-bisphosphate Aldolase from Giardia Lamblia: Coupling assay counterscreen; coupling enzyme system counterscreen, AmpLite Red fluorescence; activity change, negative = inhibition, % at 58.2 µM, hits read low; hit rate 0.67% among 290,000; AID 2472, 2010; in the data active = activity change below about -30%
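Counterscreen of the coupled detection system alone, without aldolase: glyceraldehyde-3-phosphate coupling enzymes plus AmpLite Red readout. Compounds at 57.5 uM final, 10 min RT preincubation, 20 min RT reaction, fluorescence 525/598 nm.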
Tau fibril ThT = qHTS for Inhibitors of Tau Fibril Formation, Thioflavin T Binding; Microtubule-associated protein tau (Homo sapiens), P10636; recombinant tau K18 P301L (four-repeat tau fragment), heparin-induced fibrillization, ThT fluorescence; Potency, µM (series often up to 57.4 µM), for the others: at the top dose activity, negative = inhibition, hits mostly inhibitors; hit rate 2.1% among 270,000; AID 1460, 2008; also: potency is read from the fitted curve at half-maximal effect; nearly all actives have a fitted effect of over 55% in size
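Tau K18 P301L fragment (15 uM unlabeled plus 0.24 uM Alexa 594-labeled) in 100 mM sodium acetate pH 7 with compound, fibrillization induced by 20 uM heparin for 6 hr at 37 C. Thioflavin T (30 uM) added, fluorescence read after 1 hr (ex 450, em 510 nm).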
KDM4E inh = qHTS Assay for Inhibitors of Human Jumonji Domain Containing 2E (JMJD2E); hit rate 1.6% among 230,000; Potency, µM (doses to about 57.1 µM), for inactives: top-dose activity change, negative = inhibition, actives largely listed as inhibitors; JMJD2E catalytic domain, FDH-coupled NADH fluorescence (FDH is formaldehyde dehydrogenase); AID 2147, 2009; Lysine-specific demethylase 4E (Homo sapiens), B2RXH2; active = well fitted inhibition curve with a large enough effect, not every such curve was filed as active; inconclusive = small, poorly fitted or top-dose-only effect, or another doubt; inactive = no such curve, though single readings can be large or run the other way;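 also: potency is read from the fitted curve at half-maximal effect; 0% = wells with enzyme and -100% = buffer wells without enzyme; nearly all actives have a fitted effect of over 50% in size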
Target sequence (B2RXH2 1-337 limits assumed): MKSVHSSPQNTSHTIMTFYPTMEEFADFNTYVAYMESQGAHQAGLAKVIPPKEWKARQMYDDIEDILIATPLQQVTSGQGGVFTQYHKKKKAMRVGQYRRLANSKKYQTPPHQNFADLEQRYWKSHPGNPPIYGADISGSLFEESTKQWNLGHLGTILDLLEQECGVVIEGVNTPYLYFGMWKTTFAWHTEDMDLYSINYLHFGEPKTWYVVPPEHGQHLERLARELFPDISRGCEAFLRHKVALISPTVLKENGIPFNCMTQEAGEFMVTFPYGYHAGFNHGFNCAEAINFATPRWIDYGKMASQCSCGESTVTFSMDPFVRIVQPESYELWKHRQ
Active calls of the source: *; ? = inconclusive; . = no result shown; [ ] = remark or other dose. Most compounds without a hit are left out; they make up all but 3% or so of the library. Unless noted, calls follow the shape of the dose curve; as a rule, active = well fitted curve in the direction sought with a large enough effect; inconclusive = small, poorly fitted or top-dose-only effect, or another doubt; inactive = no such curve, though single readings can be large; an effect the other way counts as inactive or inconclusive. Unless noted, % is scaled to controls: 0 for no effect and ±100 for the full control effect.

SMILES | Tau fibril FP | Tau fluor cs | Coupling enz | Tau fibril ThT | KDM4E inh
CCOC(=O)C(C(C)=O)c1c(Br)c(O)c(O)c2c(C(=O)c3ccc(C)cc3)coc12 (stereo unspecified) | 5% | -12% | -4 | ? | 25µM*
CC1CCN(CCCCOc2ccc([N+](=O)[O-])cc2)CC1 | -4% | -8% | -1 | -5% | 5%
Cn1c(=O)c2c(nc(N/N=C/c3ccc(OC(=O)c4ccco4)cc3)n2Cc2ccccc2)n(C)c1=O | 10% | 11µM*[quencher] | -11 | ? | ?
O=C(N/N=C/c1cc(Br)ccc1O)c1ccncc1 | ? | -9% | -3 | -9% | 28µM*
COc1ccc(/C=C/C(=O)c2cccc(-n3cnnn3)c2)cc1O | . | . | -3 | . | .
CCOC(=O)CSc1nnc(CNc2cccc(Cl)c2)n1-c1ccccc1 | -1% | -7% | 0 | -3% | -3%
COc1ccc(OC)c(/C=c2\sc3nc(-c4cccs4)nn3c2=O)c1 | ? | -20% | 3 | ? | ?
COc1ccc(CCNCC(=O)Nc2ccc(C)c(S(=O)(=O)N(C)C)c2)cc1 | 0% | -7% | -3 | -4% | 28µM*
COc1ccc(C2C=C(c3ccc(C)cc3)Nc3c(C(=O)Nc4ccccc4)cnn32)cc1 (stereo unspecified) | ? | -8% | . | -5% | .
O=C(Nc1ccc(Nc2ccncc2)cc1)c1ccc([N+](=O)[O-])cc1 | 7% | -13% | 1 | ? | -2%
c1ccc(-c2nnc(-c3ccccn3)s2)nc1 | 16% | 1% | -6 | ? | 2.8µM*
O=C(Nc1ccc(Nc2ccncc2)cc1)c1ccc(Nc2ccnc3ccc([N+](=O)[O-])cc23)cc1[N+](=O)[O-] | -3% | 11µM*[quencher] | -3 | ? | ?
O=C(O)c1ccc(N/N=C/c2ccnc3ccccc23)cc1 | 6% | ? | 2 | 5µM* | -6%
NS(=O)(=O)c1ccc(NC(=O)COC(=O)c2cn(-c3ccccc3)nc2-c2ccccc2)cc1 | 11µM* | ? | 2 | 0% | ?
COc1cc(C)ccc1OCCSc1nc2ccc(NC(C)=O)cc2s1 | 25µM* | ? | . | -5% | .
Cc1cc(C)n2c(Nc3ccccc3)c(-c3ccccc3)nc2n1 | 3% | -12% | . | -6% | .
CC1(OC(=O)c2cnc3ccccc3n2)C(=O)C=C2C=C3CCCN3C=C2C1=O (stereo unspecified) | -10%[11.6 µM] | -7%[11.6 µM] | 0 | -3%[11.5 µM] | 10%[11.4 µM]
CCC(=O)Nc1ccccc1-c1nc2ccccc2n(C(C)C(=O)Nc2cccc(Cl)c2C)c1=O (stereo unspecified) | 10% | 5% | . | -3% | .
CC1=Nc2ccccc2/C1=C\c1nc(-c2ccc(F)cc2)oc1O | ? | 10µM*[quencher] | -1 | 7.1µM* | ?
COC1=C/C(=C/c2c(N)n3nc(-c4ccc(C)cc4)sc3nc2=O)C=CC1=O | 1% | ? | 8 | 10µM* | 7%
Cc1nc(C)c(C(=O)N/N=C/c2cc(Br)ccc2O)s1 | 10% | -24% | 3 | -17% | 22µM*
CCC1CN(C(=O)N2CCC(C(=O)N3CCN(c4ccccc4F)CC3)CC2)c2ccccc2O1 (stereo unspecified) | 10% | 14µM*[quencher] | . | ? | .
O=C(CSc1nnc(NC2CCCCC2)s1)Nc1ccc2c(c1)C(=O)c1ccccc1C2=O | ? | 8.9µM*[quencher] | -1 | ? | -16%
O=[N+]([O-])c1ccc(C2=NN(CCO)C(=Nc3ccc(OC(F)(F)F)cc3)SC2)cc1 | 14% | ? | -1 | 14µM* | -4%
O=C(/C=C/c1ccc2c(c1)OCCO2)c1ccccc1 | ? | -11% | -2 | ? | -2%
SMILES | Tau fibril FP | Tau fluor cs | Coupling enz | Tau fibril ThT | KDM4E inh
COc1ccc(Br)cc1Cn1nnc(C(=O)Nc2cccc(SC)c2)c1N | ? | ? | . | 8% | .
Nc1ccc(C(=O)NCCCCCCNC(=O)c2ccc(N)cc2)cc1 | . | . | 1 | . | .
Cc1cccc(OCC(=O)Nc2c(C(=O)N3CCN(c4ccccc4)CC3)oc3ccccc23)c1 | 6% | -3% | . | 3% | .
CC1=C(C(=O)Nc2ccccc2C)C(c2ccccn2)n2nc(SCc3ccccc3F)nc2N1 (stereo unspecified) | -13% | -9% | . | -4% | .
Cc1ccc(C)c2[nH]c(=O)c(CN(Cc3nnnn3C3CCCCC3)CC3CCCO3)cc12 (stereo unspecified) | 1% | 12% | -37* | -2% | 5%
CCc1cc(-c2nc(N)ncc2-c2ccc(Br)cc2)c(O)cc1OC | -3% | 13µM*[quencher] | -6 | ? | -5%
Cc1ccc(C2=NOC(=O)/C2=C\C=C\c2ccccc2)cc1 | 14µM* | ? | 6 | 13µM* | ?
Cc1ccc2occ(CC(=O)Nc3c(C(=O)Nc4ccc(Cl)cc4)oc4ccccc34)c2c1 | ? | ? | . | 7% | .
Cc1ccc(C(=O)Nc2ccccc2)cc1S(=O)(=O)Nc1ccc(Br)cc1 | 16µM* | ? | . | 4% | .
COc1ccc(-c2csc(Nc3ccc(S(=O)(=O)Nc4cc(OC)nc(OC)n4)cc3)n2)cc1 | 3% | 11µM*[quencher] | -4 | 16µM* | -4%
COc1ccccc1C(=O)Nc1ccccc1OCc1cc(=O)n2c(C)csc2n1 | -7% | -25% | . | -5% | .
Cc1nc2ccccc2c(=O)n1/N=C/c1ccccc1O | -6% | -25% | 2 | -14% | 25µM*
O=C(Nc1ccc(Br)c(C(F)(F)F)c1)c1ccc(C(F)(F)F)cc1 | 22µM* | -28% | -9 | . | 4%
Cc1ccc(C)c(NC(=O)Cn2ncc3c([nH]c4ccccc43)c2=O)c1 | -15% | -3% | . | 7% | .
O=C(Nc1cccc(Cl)c1)OCC#CCCl | . | . | -38* | . | .
O=C(Nc1ccc(Nc2ccccc2)cc1)c1ccc(Br)o1 | ? | 14µM*[quencher] | -3 | 8.9µM* | -14%
COc1ccc(NC(=O)CCS(=O)(=O)c2nc(-c3cccs3)cc(C(F)(F)F)n2)cc1OC | -2% | -8% | . | -15% | .
CCOc1ccc2nc3cc(NCc4ccc(OC)cc4)ccc3c(N)c2c1 | . | . | -5 | . | .
COc1ccc(NC(=O)CC2Oc3ccc(C)cc3NC2=O)cc1Cl (stereo unspecified) | ? | 17% | . | ? | .
